Assay outcomes as filed in PubChem.
Wnt bcat act: activates Wnt/beta-catenin signaling in a reporter cell assay. activator, plate reader. activation, % at 9.35 µM. hit rate 1.2% among 300,000; in the data active means activation above about 30%, passing the limit was not always enough; inconclusive means no clear call, values can overlap the other calls;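 further: 0% = neutral control wells and 100% = positive control wells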
FGF22 binding: shifts melting point of recombinant human FGF22; Q9HCT0; recombinant FGF22 thermal shift, SYPRO orange fluorescence; percent of sucrose octasulfate shift, DMSO zero; activity (Tm shift, normalised), % at 9.99 µM; hit rate 1.5% among 340,000; AID 651658;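 active means mean Tm shift, scaled 0 neutral to 100 positive control, at about 1.3% or above, every replicate too, limit read from the data; inconclusive means no clear call, values can overlap the other calls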
SMARCA2 activ: increases SMARCA2 function in MMTV reporter cells. MG213 cells, MMTV-luciferase reporter, dexamethasone, overnight. activation, % at 9.1 µM. hit rate 1% among 370,000; in the data active means activation above about 7.8%;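 further: 0% = vehicle wells and 100% = reference activator wells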
MITF TRPM1 HTS: MITF TRPM1 promoter activation in melanoma cells; SK-MEL-5 TRPM1-promoter luciferase, 24 h; % of positive control, neutral wells = 0; activation, % at 12.5 µM; hit rate 0.75% among 300,000; AID 588334;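 active means mean activation of at least 80% with every replicate also reaching 80%; inconclusive means mean reaches 80% but some replicate falls short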;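 further: 0% = neutral control wells and 100% = parthenolide positive control wells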
AF4-AF9 inh: inhibitors of human MLL-AF4/AF9 interaction. P42568. AlphaScreen, biotin-AF4 peptide binding to FLAG-AF9. inhibition, % at 10 µM. hit rate 0.47% among 350,000. AID 651704;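 active means every replicate reaching a set inhibition limit, whatever the replicate mean, cut at about 25% in these data; inconclusive means mean inhibition reaches that limit but some replicates miss it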;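 further: 0% = plate neutral control median and 100% = total signal loss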
Target sequence (P42568 whole entry, looked up): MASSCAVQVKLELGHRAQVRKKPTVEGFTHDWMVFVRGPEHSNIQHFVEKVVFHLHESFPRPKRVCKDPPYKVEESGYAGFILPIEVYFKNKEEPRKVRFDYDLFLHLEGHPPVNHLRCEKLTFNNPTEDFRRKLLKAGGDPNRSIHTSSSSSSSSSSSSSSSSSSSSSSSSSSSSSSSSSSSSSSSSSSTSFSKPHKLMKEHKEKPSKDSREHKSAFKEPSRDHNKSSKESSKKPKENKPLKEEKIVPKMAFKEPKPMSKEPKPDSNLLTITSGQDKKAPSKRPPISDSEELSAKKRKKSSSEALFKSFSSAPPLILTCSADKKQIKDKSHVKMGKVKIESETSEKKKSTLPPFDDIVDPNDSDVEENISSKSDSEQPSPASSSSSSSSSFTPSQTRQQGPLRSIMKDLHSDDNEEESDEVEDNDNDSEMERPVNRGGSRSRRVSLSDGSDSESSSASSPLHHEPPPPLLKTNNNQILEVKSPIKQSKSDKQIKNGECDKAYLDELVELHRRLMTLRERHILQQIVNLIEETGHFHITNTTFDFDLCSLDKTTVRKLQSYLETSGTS
esBAF inh: inhibitors of esBAF chromatin remodeling in mouse ES cells; Bmi1-luciferase knock-in reporter, 24 h; 100% = twice the neutral-well signal; reporter increase, % at 12.5 µM; hit rate 2% among 350,000; AID 602393; in the data active means activation above about 40%; inconclusive means no clear call, values can overlap the other calls;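 further: 0% = median of the plate's neutral control wells and 100% = double that signal; a rise in the Bmi1 reporter signal indicates esBAF inhibition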
SMARCA2 act conf: confirmation of SMARCA2 (BRM) function activators; shares compounds with SMARCA2 activ; MG213 cells, MMTV-luciferase with dexamethasone, luminescence, overnight; MG213 cells expressing E1A, Rb sequestered; DMSO wells 0%, reference activator 100%; activation, % at 9.1 µM; AID 652260; hit rate 30% among 3,500;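 active means activation above its plate's cutoff, the mean activation of tested wells plus 3 SD, cut at about 7.9% in these data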
VP16 Luc act: counter-screen for SMARCA2 activators: GAL4-VP16 luciferase reporter activation; activation, % at 9.1 µM; hit rate 41% among 3,500; HEK293 GAL4-VP16 pG5luc reporter, luciferase luminescence; scaled: DMSO wells 0%, SAHA wells 100%; shares compounds with SMARCA2 activ;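 active means activation above the solvent-only control well mean plus 3 SD, averaged across control plates, cut at about 5.2% in these data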
The depositor's hits bear a star; u = inconclusive; x = no result given. Shown are actives, neighbours in structure and some others; about 4.3% of the full set was active somewhere.

SMILES	Wnt bcat act	FGF22 binding	SMARCA2 activ	MITF TRPM1 HTS	AF4-AF9 inh	esBAF inh	SMARCA2 act conf	VP16 Luc act
O=C(N/N=C1/CC2C=CCC12)c1ccco1 (stereo not drawn)	-1	x	8.9*	5	x	x	2	1
COc1ccc(C2CC(=O)c3ccccc3O2)cc1 (stereo not drawn)	43*	0	8.6*	126*	-1	61*	8	3
CC(C)NC(=O)Nc1ccc2c(c1)C(=O)N([C@@H](C)CO)C[C@H](C)[C@@H](CN(C)Cc1ccc(C(F)(F)F)cc1)O2	x	0	x	x	0	-6	x	x
COc1ccc(NC(=O)N[C@@H]2CC[C@@H](CCNS(=O)(=O)c3cccc(Cl)c3)O[C@H]2CO)cc1	x	0	x	x	4	4	x	x
O=C(Nc1ccc2c(c1)OCCO2)N1CCOCC1	26	0	9.7*	-6	-2	x	0	3
COc1cc(C2Nc3ccccc3C(=O)N2c2ccc(Cl)cc2)c(Cl)cc1OCC(=O)O (stereo not drawn)	48*	x	10*	71	x	x	12*	9.5*
C[N+]1=C(N)NC2=C3CCCCC3n3c(=O)n(-c4ccccc4)c(=O)n3C2C1 (stereo not drawn)	x	x	-4	x	x	x	x	x
CCOc1ccc(-c2nnc(NC(=O)Cc3cc(OC)c(OC)c(OC)c3)o2)cc1	0	0	8.4*	18	0	7	0	4
C[C@H]1CN([C@@H](C)CO)S(=O)(=O)c2ccc(Br)cc2O[C@@H]1CN(C)C(=O)C1CCCCC1	x	x	x	x	x	-4	x	x
COc1ccc(C(=O)Nc2cccc(-c3cnc4ccccc4n3)c2)cc1	x	x	8.4*	7	x	37	-3	3
CCN(CC)CCN1C(=O)/C(=C\c2ccc(Cl)c([N+](=O)[O-])c2)SC1=Nc1ccc(OC)cc1	-11	-1	-11	-94	19	1	x	x
CCOc1cc(CNc2ccc(N3CCN(C(C)=O)CC3)cc2)cc(Br)c1OC	x	x	8.6*	3	x	x	2	0
C[C@@H]1CN([C@@H](C)CO)C(=O)c2cc(NC(=O)c3ccccc3)ccc2O[C@@H](C)CCCCO[C@H]1CN(C)S(=O)(=O)c1ccc(Cl)cc1	x	-1	x	x	-1	-9	x	x
C[C@@H]1CN([C@H](C)CO)C(=O)c2cc(NC(=O)Nc3ccc4c(c3)OCO4)ccc2O[C@@H](C)CCCCO[C@H]1CN(C)S(C)(=O)=O	x	-1	x	x	1	16	x	x
COc1ccc([C@H]2CC(=O)C=C(c3ccc4c(c3)OCCO4)C2)cc1	5	0	8.3*	17	0	14	2	2
Cc1cc(Br)ccc1OCC(=O)NNC(=O)Cc1ccccc1	-2	0	8.9*	-18	-1	-9	-1	1
C=CCNc1oc(-c2ccc(OCC)cc2)nc1C#N	5	0	1	35	0	34	x	x
COc1ccc(CN(C)C[C@@H]2OCCCC[C@H](C)Oc3ccc(NC(=O)Nc4ccc5c(c4)OCO5)cc3C(=O)N([C@@H](C)CO)C[C@@H]2C)cc1	x	0	x	x	22	-1	x	x
Cc1cc(CN(C)C(=O)c2ccc(OC3CCN(Cc4ccccn4)CC3)cc2)on1	-3	0	0	-7	-1	-3	x	x
CC1CCC(NC(=O)c2cccn2C)CC1 (stereo not drawn)	42*	0	8.8*	77	-2	8	11*	11*
CC(C)(C)NC(=O)NC(=O)COc1ccccc1C#N	40*	x	9.7*	121*	x	40	3	12*
Cc1ccsc1C(=O)OCC(=O)NCCC1=CCCCC1	-1	0	8.4*	39	0	x	9.7*	5
CC(=O)c1ccc(N2CCN(S(=O)(=O)c3ccc4c(c3)NC(=O)CC(=O)N4)CC2)cc1	5	0	2	39	0	31	x	x
Cc1cc(CN2CCCCC2)oc1C(=O)O	0	0	1	-3	-14	x	x	x
COc1cccc(/C=C/c2ccc3cccc(O)c3n2)c1	u	0	14*	4	9	-62	-3	23*
CCC(=O)N(Cc1ccco1)c1nc(-c2ccc(OC)cc2)cs1	x	x	1	9	x	8	x	x
